# From PubChem
# Sampled rows, rich in hits. Any-hit rate of the full collection: about 1.5%.
# gsp agonist: qHTS for Agonist of gsp, the Etiologic Mutation Responsible for Fibrous Dysplasia/McCune-Albright Syndrome: qHTS; gsp mutant cells, cAMP HTRF, 30 min; actives 0.13% (n = 340,000); Potency, µM (series often up to 76.9 µM), without a hit: at the top dose activation (cAMP increase), usual class: activators; active means well fitted activation curve with a large enough effect; inconclusive means small, poorly fitted or top-dose-only effect, or another doubt; inactive means no such curve, though single readings can be large or run the other way; cell line not stated here;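 further: phosphodiesterase inhibitor Ro 20-1724 added with compounds to block cAMP breakdown; potency means the concentration at half of the fitted maximal effect; nearly all actives have a fitted effect of over 60% in size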
#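 Cells stably selected in G418 were plated at 2000/well, grown 16-24 hr, then given compounds in DMSO with the PDE inhibitor […] (300 uM solution added) for 30 min at 37C; cAMP was read by HTRF.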
# BRCA1 expr up: qHTS Assay to Identify Small Molecule Activators of BRCA1 Expression; MCF7-BRCA1-FFLuc reporter, luminescence, 48 h; response scale: scaled: vehicle 0%, 10 µM genistein 100%; Potency, µM (highest dose often 46.1 µM), inactives show at the highest dose activation, usual class: activators; actives 1.1% (n = 380,000); further: potency means the concentration at half of the fitted maximal effect; nearly all actives have a fitted effect of over 80% in size
#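 Luminescence from a BRCA1-driven firefly luciferase in MCF7 cells was the read-out, taken 15 min after substrate addition following 48 h compound exposure at 37 °C. Data were normalized to a 10 microM genistein control and DMSO vehicle.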
# IDH1 R132H inh: qHTS for Inhibitors of mutant isocitrate dehydrogenase 1 (IDH1): qHTS; actives 0.093% (n = 390,000); Isocitrate dehydrogenase [NADP] cytoplasmic (Homo sapiens), O75874; Potency, µM (series often up to 76.6 µM), inactives show top-dose activity change, negative = inhibition, usual class: inhibitors; AID 602179, 2012; IDH1-R132H enzyme, NADPH consumption, diaphorase/resazurin fluorescence; further: potency means the concentration at half of the fitted maximal effect; on the % scale 0 is the no-effect control and ±100 the full control effect; nearly all actives have a fitted effect of over 65% in size
# Target sequence (O75874 whole entry R132H, stated change not applied): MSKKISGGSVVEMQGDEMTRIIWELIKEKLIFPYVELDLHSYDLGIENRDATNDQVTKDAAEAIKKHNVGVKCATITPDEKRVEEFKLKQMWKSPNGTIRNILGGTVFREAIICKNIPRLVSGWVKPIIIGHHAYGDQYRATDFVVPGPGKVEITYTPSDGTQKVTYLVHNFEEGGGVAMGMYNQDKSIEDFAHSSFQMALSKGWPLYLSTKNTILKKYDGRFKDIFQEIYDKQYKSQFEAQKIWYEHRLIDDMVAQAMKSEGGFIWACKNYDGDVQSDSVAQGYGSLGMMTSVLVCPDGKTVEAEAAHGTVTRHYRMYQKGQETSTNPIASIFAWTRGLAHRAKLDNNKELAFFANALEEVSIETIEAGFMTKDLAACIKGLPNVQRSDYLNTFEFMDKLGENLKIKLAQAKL
#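 IDH1-R132H (0.5 ug/mL) preincubated 30 min with compound, then NADPH (0.016 mM) and alpha-KG (2 mM) added; 80 min at RT, pH 7.5. Remaining NADPH coupled via diaphorase/resazurin to fluorescence (540/590 nm); concentration-response curves normalized to no-enzyme control.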
# gsp antagonist: qHTS for Antagonists of gsp, the Etiologic Mutation Responsible for Fibrous Dysplasia/McCune-Albright Syndrome: qHTS | gsp-mutant cells, cAMP HTRF, 30 min | Potency, µM (top dose mostly 76.9 µM), for the others: top-dose activity change, negative = inhibition, actives largely listed as inhibitors | actives 0.4% (n = 340,000) | AID 624288, 2012; calls by dose curve; cell line not stated here;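 further: intracellular cAMP measured with PDE inhibitor Ro 20-1724 present during compound exposure; potency means the concentration at half of the fitted maximal effect; on the % scale 0 is the no-effect control and ±100 the full control effect; nearly all actives have a fitted effect of over 65% in size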
#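 HTRF cAMP measurement after 30 min RT detection following 30 min, 37C compound treatment alongside […] (added as 300 uM solution) in G418-selected cells seeded at 2000/well and grown 16–24 h.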
# IL2 activator: qHTS of IL-2 Activators. IL-2 activation reporter assay, cell-based qHTS; stimulated with anti-CD3/CD4/CD28 beads; in transgenic mouse T cells. activation, % (series mostly up to about 46 µM). actives 0.065% (n = 360,000). AID 652025, 2013; in the data active means activation above about 50%; inconclusive means mostly about 30% to 49%; further: 0% is about no effect
#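 Unstimulated transgenic mouse T cells, 750 per well, received compound and, after 60 minutes, anti-CD3/anti-CD4 bead plus anti-CD28 stimulation. EGFP and DsRed were quantified after 18 hours.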
# Numbers without * were called inactive; ? = inconclusive; . = not tested or not shown; [ ] = remark or other dose. Unless noted, the call rests on the fitted dose curve; in most records, active means well fitted curve in the direction sought with a large enough effect; inconclusive means small, poorly fitted or top-dose-only effect, or another doubt; inactive means no such curve, though single readings can be large; an effect the other way counts as inactive or inconclusive.
SMILES,gsp agonist,BRCA1 expr up,IDH1 R132H inh,gsp antagonist,IL2 activator
C[C@H](NC(=O)c1[nH]cnc1C(=O)Nc1ccccc1F)c1ccccc1,-7.7%,-9.1%,-5.6%,.,-1.9
CCc1ccc(OC(=O)Nc2ccccc2)cc1,-12.2%,2.82µM*,-9.5%,12.2%,-0.9
COc1ccc2cc(C3=CC(=O)CC(C)(C)C3=O)ccc2c1,-35.7%,12.6µM*,13.1%,.,-2.4
O=C(c1ccco1)N(CCC(c1ccccc1)c1ccco1)Cc1ccc(F)cc1 (configuration not stated),19.6%,-25.1%,0.1%,-10.1%,-2.5
Cc1cc(C)n(-c2ccc(C(=O)Nc3sccc3C(N)=O)cc2)n1,27.8%,1µM*,1.5%,-1.1%[15.4 µM],0.6
CCOC(=O)CC(=O)CSc1nc2ccccc2c(=O)n1CCc1ccccc1,.,.,-7.0%,.,.
O=C(Nc1nccs1)c1ccc(CSc2ccccc2)o1,2.4%,2.82µM*,-6.2%,-16.5%,4.0
CCOC(=O)C1=NN(c2ccc(Cl)cc2)C(=O)C1,-0.5%,3.98µM*,7.1%,12.6%,-1.6
Cc1cc2nc(N)sc2cc1[N+](=O)[O-],-20.6%,12.6µM*,1.0%,2.3%,-0.8
CC(=O)Nc1ccc(/C=C/c2ccnc3ccccc23)cc1[N+](=O)[O-],.,0.0%,.,.,.
O=C(c1ccc(Oc2ccc([N+](=O)[O-])cc2Cl)cc1)N1CCCC1,-7.0%[15.4 µM],-11.4%,2.5%,11.2µM*,-3.2
O=C(c1cc(COc2ccc(F)cc2Cl)on1)N1CCSCC1,-30.3%,6.31µM*,22.8%,5.2%,-1.5
CC(=O)c1cc(F)ccc1OCC(=O)Nc1ccc2c(c1)OCO2,-22.8%[15.4 µM],1.26µM*,7.7%,-17.1%,2.6
Cc1nnc(SCc2ccc3c(c2)OCO3)s1,2.7%,8.91µM*,3.3%,7.1%,0.1
Cc1c(C(=O)N2CCCC2)oc2ccc(Br)cc12,-31.6%,6.31µM*,-3.5%,-6.8%,4.3
CN(c1cnn(-c2ccccc2)c(=O)c1Cl)n1cccc1,-8.7%[15.4 µM],11.2µM*,7.0%,0.3%,-0.2
Cc1ccc(NC(=O)NCc2c(C)nn(C)c2C)cc1Cl,-7.6%[15.4 µM],5.01µM*,0.1%,8.0%,-0.4
c1cncc(-c2noc(C34CC5CC(CC(C5)C3)C4)n2)c1,-60.3%,12.6µM*,8.8%,1.8%,-1.7
CCc1nnc(NC(=O)CSc2ccc(-c3ccc(-n4cccn4)cc3)nn2)s1,-0.2%,10µM*,5.4%,0.3%,-3.5
OCC(O)C[n+]1cccc(Br)c1 (configuration not stated),.,14.9%,.,.,.
O=C(Nc1nc2c(s1)CCCC2)c1cccs1,-21.5%,?,5.1%,-23.6%,2.4
COc1ccc(CN(Cc2ccccc2)C(=O)CN2CCN(C)CC2)cc1COc1ccc(NC(C)=O)cc1,.,6.0%,.,.,.
O=C(NCc1cccs1)Nc1ccc2c(c1)OCO2,-1.8%,10µM*,4.4%,-10.0%,-1.1
Cc1[nH]c2ccc(C(=O)OCCN(C)C)cc2c1C,?,57.6%,2.9%,-21.0%,0.7
CCN(CC)C(=O)c1sc2c(c1C)c(=O)n(-c1ccccc1)c(=O)n2Cc1cc(=O)n2ccccc2n1,.,.,-8.0%,.,.
SMILES,gsp agonist,BRCA1 expr up,IDH1 R132H inh,gsp antagonist,IL2 activator
CC(C)c1nnc(NC(=O)c2nc(S(=O)(=O)Cc3ccccc3F)ncc2Cl)s1,-2.6%,-50.8%,0.0%,?,-3.6
Cc1ccc2c(CN3CCC(C)CC3)cc(=O)oc2c1,-2.9%,3.16µM*,4.1%,-9.7%,0.3
O=C(NNc1ccc([N+](=O)[O-])cn1)Nc1ccc(N=Nc2ccccc2)cc1,-92.5%,-17.0%,1.8%,-10.8%,1.1
COc1ccc(N(C(=O)CCC(=O)Nc2cc(C)on2)C(C(=O)NC2CCCC2)c2ccco2)cc1 (configuration not stated),-0.6%[15.4 µM],39.0%,-3.6%,-4.9%,1.7
Cc1ccc2nc(-c3ccccc3)c(Cc3ccccc3C(F)(F)F)n2c1,.,2.51µM*,.,.,1.0
CCOc1ccc(NC(=O)CN2C(=O)c3ccccc3Sc3ccc(C(=O)OC)cc32)cc1,.,5.2%,-10.9%,.,.
CCc1nnc(NC(=O)c2nc(S(=O)(=O)Cc3ccc(C)cc3)ncc2Cl)s1,-8.2%[15.4 µM],-41.7%,-0.6%,28.2µM*,0.5
COc1cc(CN2CCCCC2)ccc1OCc1ccccc1,1.0%,10µM*,14.6%,5.6%,1.7
C[S+](C)CC(=O)c1ccc2ccccc2c1,.,-1.8%,.,.,.
Cc1c(C(=O)OCC2CCCO2)[nH]c2c1C(=O)CC(c1ccc(N(C)C)cc1)C2 (configuration not stated),-25.6%,-16.5%,-6.2%,39.8µM*,-2.7
CCCCN(CCCNC(=S)NCCCc1cnc[nH]1)c1ccc(Br)cn1,.,-25.7%,.,.,-0.5
COC(=O)c1ccc(COc2ccc(/C=N/N3CCN(C)CC3)cc2)cc1,9.1%[15.4 µM],?,4.8%,4.6%,0.6
COc1cc(NC(=O)c2cc3ccccc3cc2OC)ccc1NC(=O)c1cccs1,24.4%,-22.1%,-7.8%,?,-3.5
CCOc1ccc(N2C(=O)c3ccccc3NC2(C)CC)cc1 (configuration not stated),-18.1%,3.55µM*,1.6%,2.4%,0.1
Cc1ccc(/C=N/n2c(-c3cccnc3)n[nH]c2=S)s1,-19.6%,-9.1%,2.4%,7.94µM*,-3.3
CC(C)c1ccc(CNc2nc(-c3ccco3)nn2C(=O)c2ccc([N+](=O)[O-])cc2)cc1,.,.,9.2%,.,.
O=C(c1ccccc1Cl)N1CCN(CCc2ccccn2)CC1,.,.,-9.5%,.,.
CN(C(=O)COC(=O)c1ccccc1OCC(=O)Nc1ccc(Br)cc1)c1ccccc1,.,-48.0%,.,.,.
O=C(NCCNC(=O)Nc1ccc(Cl)cc1)Nc1ccc(Cl)cc1,-28.7%,-14.0%,8.4%,-3.9%,-2.4
Cc1ccccc1S(=O)(=O)Cc1ccc(C(=O)NC2CC2)o1,-6.0%,-4.2%,2.7%,28.2µM*,0.5
